# Records with an inconclusive call do not appear. Values without a mark were called inactive. Calls follow the shape of the full dose curve. Non-standard residues stand in square brackets, D forms with d. Residues, ends and D or L forms follow the SMILES beside them. *: point of attachment. Sta = CC(C)C[C@H](N)[C@@H](O)CC(=O)O; Isovaleryl = CC(C)CC(=O)*
# Experiment: qHTS assay to identify small molecule antagonists of the sonic hedgehog signaling (Shh) pathway (AID 1259369); also: nearly all actives have a fitted effect of over 45% in size
# Details: NIH/3T3 Gli1-Luc reporter, Shh antagonist, luminescence 24 h; series mostly up to 92.4 µM; activity change, negative = inhibition: at the top concentration
# Description: U.S. Tox21 Program National Center for Advancing Translational Sciences [NCATS] NIH Chemical Genomics Center [NCGC] U.S. Environmental Protection Agency [EPA] National Institutes of Environmental Health Sciences [NIEHS] National Toxicology Program [NTP] U.S. Food and Drug Administration [FDA] Tox21 Assay Overview: The sonic hedgehog (Shh) pathway is essential for normal embryonic development. Dysregulation of the Shh pathway can cause severe developmental defects in organs. Therefore chemicals that interfere with the pathway are potential developmental toxicants. A cell line designated 3T3Gli1-Luc (DMB/OARSA/CFSAN/FDA, Laurel, MD), a NIH/3T3 derived clone containing stably integrated Gli1-Luc reporter is used to detect chemical interference of the Shh pathway, by changes in the expression of the firefly Luc gene under the control of the Gli1 transcriptional response element. This cell line was used to screen Tox21 libraries for identifying and prioritizing the potential developmental toxicants that interfere Shh pathway. Conditioned medium-stimulated mode was used to screen for chemicals inhibiting Shh signaling.
# Tox21 Assay Protocol Summary: 3T3 Gli1-Luc cells were dispensed at 2,000 per well in 5uL of culture medium into white solid bottom 1536-well plates (Greiner Bio-One, Monroe, NC) using a Multidrop Combi (Thermo Scientific, Waltham, MA) dispenser. The assay plates were incubated at 37 C and 5% CO2 for 4hr, and then 23nL of compounds dissolved in DMSO and positive control were transferred using a Pintool station (Wako, San Diego, CA). The compound transfer was followed by the addition of 1ul conditioned medium or assay buffer using two separate tips of Flying Reagent Dispenser (FRD, Aurora Discovery, San Diego, CA). The assay plates were incubated at 37C and 5% CO2 for 24hr. For luciferase read, 4uL of Amplite Luciferase reporter gene assay reagent (AAT Bioquest, Inc. Sunnyvale, CA) was added to each well of the assay plates using FRD and incubated at room temperature for 30min. The luminescence signal was measured using a ViewLux plate reader (Perkin Elmer, Shelton, CT).
# % is scaled to controls: 0 for no effect and ±100 for the full control effect.
row,Compound,"activity change, negative = inhibition"
1,CCCCCCCCC1CO1 (stereo not given),21.3%
2,COC(=O)c1ccccc1Cl,6.41%
3,CC(O)CCCCn1c(=O)c2c(ncn2C)n(C)c1=O (stereo not given),-15% [at 42.5 µM]
4,CC(C)CC(=O)N[C@H](C(=O)N[C@H](C(=O)N[C@@H](CC(C)C)[C@@H](O)CC(=O)N[C@@H](C)C(=O)N[C@@H](CC(C)C)[C@@H](O)CC(=O)O)C(C)C)C(C)C (Isovaleryl-VV[Sta]A[Sta]-OH),27% [at 42.5 µM]
5,N[C@H]1C(O)O[C@H](CO)[C@@H](O)[C@@H]1O (stereo not given in full),25% [at 42.5 µM]
6,C/C=C(\C)C=O,12.9%
7,CC1=C(O)C(=O)CO1,-11.4%
8,CC(CC(=O)Cl)CC(C)(C)C (stereo not given),12.8%
9,CCCCN=C(N)N=C(N)N,25.7% [at 42.5 µM]
10,CC/C=C\CCOC(=O)c1ccccc1,12.8%
11,Cc1ccccc1C#N,20.7%
12,CCCC[O][Al]([O]CCCC)[O]CCCC,8.82%
13,Cc1cc(=O)oc2cc(O[C@@H]3SC[C@@H](O)[C@H](O)[C@H]3O)ccc12,-0.736% [at 42.5 µM]
14,CCc1ncc(C)[nH]1,7.12%
15,CN(C)CCCN(C)C,5.84% [at 8.39 µM]
16,NC[C@H]1O[C@H](O[C@H]2[C@H](O)[C@@H](O[C@H]3O[C@H](CO)[C@@H](O)[C@H](N)[C@H]3O)[C@H](N)C[C@@H]2N)[C@H](N)[C@@H](O)[C@@H]1O,16.7% [at 19 µM]
17,Cc1nnc(C(=O)NC(C)(C)c2nc(C(=O)NCc3ccc(F)cc3)c(O)c(=O)n2C)o1,6.25% [at 42.5 µM]
18,CN(C)CCc1c[nH]c2ccc(C[C@H]3COC(=O)N3)cc12,-3.56% [at 42.5 µM]
19,Clc1cc(Cl)c(Cl)c(Cl)c1Cl,12.6%
20,CCN(CC)CC(=O)Oc1ccc(NC(C)=O)cc1,13.7% [at 42.5 µM]

row,Compound,"activity change, negative = inhibition"
1,CCN1CCN(C(=O)N[C@@H](C(=O)N[C@@H]2C(=O)N3C(C(=O)O)=C(CSc4nnnn4C)CS[C@H]23)c2ccc(O)cc2)C(=O)C1=O,18.3% [at 42.5 µM]
2,CNC(=O)c1c(I)c(NC(C)=O)c(I)c(C(=O)O)c1I,19.2% [at 42.5 µM]
3,O=S(=O)(O)c1ccc(Cl)cc1,11.4%
4,CC(=O)O[C@@H]1CC2C3CCc4cc(OC(=O)c5ccccc5)ccc4C3CCC2(C)[C@H]1OC(C)=O (stereo not given in full),26.5% [at 42.5 µM]
5,O=C(OOC(=O)c1ccccc1)c1ccccc1,31.2% [at 42.5 µM]
6,CC(C)(C)C(=O)CCc1ccc(Cl)cc1,9.76%
7,CC(=O)SCC(CC(=O)c1ccc(C)cc1)C(=O)O (stereo not given),10.9% [at 42.5 µM]
8,CC(=O)Nc1ccc(S(=O)(=O)Nc2cc(C)on2)cc1,17% [at 42.5 µM]
9,CCC(C)c1nccnc1OC (stereo not given),0%
10,CC(C)c1cc(C(C)C)cc(C(C)C)c1,0%
11,CC(O)C(CO)C(C)O (stereo not given),37.6%
12,CCCC(=O)OC,12.1%
13,CCOC(=O)COc1ccc2c(C)c(CCN(CC)CC)c(=O)oc2c1Cl,-26.1% [at 42.5 µM]
14,Cc1cc(O)c(Cl)cc1C,13.5%
15,CCCCCC(=O)CC,0%
16,C/C(=N\O)c1ccc(OCC(=O)N2CCCCC2)cc1,55.7% [at 42.5 µM]
17,CCCCCCCCS(=O)(=O)O,14.8%
18,NC(=O)CC[C@@H](N)C(=O)O,2.86% [at 42.5 µM]
19,COc1cc(S(N)(=O)=O)cc(C(=O)O)c1OC,27.7% [at 42.5 µM]
20,COc1ccc(Cl)cc1C,-0.879%
